High-throughput results (PubChem)
PAX8 reporter = PAX8 transcriptional activity inhibition. RMG-I TPO-luciferase reporter, SteadyGlo, 24 h. inhibition, % at 12.6 µM. actives 1.2% (n = 360,000). AID 652154;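 active = mean replicate inhibition at least 60% with every replicate also reaching 60%; inconclusive = only one of the two criteria is met; inactive = mean below 60% and not all replicates reaching 60%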;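 also: luciferase light reporting Pax8 driven TPO promoter activity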
CF NFkB inh = inhibitors of cystic fibrosis induced NF-kB; KKLEB NF-kB-GFP reporter, PAF-induced, GFP fluorescence overnight; inhibition, % at 5 µM; actives 0.86% (n = 360,000); AID 588850;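 active = at least 50% inhibition at 5 µM, scaled per plate between neutral and stimulator controls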;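 also: PAF is a Pseudomonas aeruginosa culture filtrate used as stimulus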
KKLEB cytotox = counter-screen for CF NF-kB inhibitors: cytotoxicity; KKLEB CF airway cells viability, ATPlite luminescence, overnight; active compounds read low; cells stimulated with P. aeruginosa culture filtrate; activity change (cytotoxicity), % at 5 µM; actives 0.36% (n = 360,000);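 active = corrected activity change at or below -50% at 5 µM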
EWS-Fli inh = EWS/Fli transcriptional activity inhibition | A673 NR0B1-luciferase reporter, viability-normalised | inhibition, % at 12.6 µM | actives 0.67% (n = 350,000);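 active = mean inhibition of at least 50% after viability correction, with every replicate also passing that limit; inconclusive = mean reaches 50% but only one of two replicates passes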;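 also: firefly luciferase signal divided by Alamar Blue viability fluorescence both relative to DMSO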
HIF-2a block = HIF-2a inhibition. actives 0.72% (n = 360,000). inhibition, % at 18.8 µM. 786-0 RCC cells HIF-2a reporter, luciferase luminescence, overnight;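 active = inhibition of the luminescence signal of 40% or more relative to plate controls, in a single-dose primary screen at 18.75 µM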
Numbers stand for hits; i = inactive; ? = inconclusive; nt = not tested or not shown. Most compounds without a hit are left out; they make up all but 2.1% or so of the library.

SMILES	PAX8 reporter	CF NFkB inh	KKLEB cytotox	EWS-Fli inh	HIF-2a block
CCCC1O[C@@H]2CC3C4CCC5=CC(=O)C=C[C@]5(C)C4C(OC(C)=O)C[C@]3(C)[C@]2(C(=O)COC(C)=O)O1 (stereo partly specified)	nt	i	i	nt	i
CC(=O)OCC(=O)[C@@]1(O)CC[C@H]2[C@@H]3CCC4=CC(=O)CC[C@]4(C)[C@H]3C(=O)C[C@@]21C	i	i	i	i	i
O=C(CCl)N(c1ccccc1)c1ccccc1	?	55.8	i	i	i
CC(=O)[C@@]1(O)Cc2c(O)c3c(c(O)c2[C@H](O[C@H]2C[C@H](N)[C@H](O)[C@H](C)O2)C1)C(=O)c1ccccc1C3=O	104.2	i	-52.7	59.2	i
COc1ccc(CNC(=O)c2c(C)oc3c2C(=O)c2ccccc2C3=O)cc1	i	90	-82	i	73
COc1ccc(CN(C)C[C@@H]2Oc3c(NS(=O)(=O)c4ccc(C)cc4)cccc3C(=O)N([C@H](C)CO)C[C@@H]2C)cc1	i	nt	nt	i	nt
Cc1nc2nc(C)c(CCC(=O)O)c(C)n2n1	nt	i	i	nt	i
Cc1noc(C)c1NC(=O)Nc1ccc2c(c1)C(=O)N([C@H](C)CO)C[C@@H](C)[C@@H](CN(C)C(=O)NC1CCCCC1)O2	nt	nt	nt	i	nt
N#CCC(=O)N/N=C/c1cn(Cc2cccc3ccccc23)c2ccccc12	i	i	i	53	i
c1ccc2c(c1)CCN(c1nc3cc4c(cc3s1)OCCO4)C2	82	i	-52	nt	47
COc1ccc(-c2[nH]nc3nc(N4CCN(C(=O)c5ccoc5)CC4)cc(C(F)(F)F)c23)cc1	i	i	i	55	i
CC(NC(=O)OC(C)(C)C)C(=O)Oc1cc2oc(=O)cc(-c3ccccc3)c2cc1Cl (stereo unspecified)	nt	82	i	nt	i
C[C@@H]1CN([C@@H](C)CO)C(=O)c2cccc(NS(=O)(=O)c3ccccc3)c2O[C@H]1CN(C)Cc1ccc(C(=O)O)cc1	i	nt	nt	i	nt
C[C@H](CO)N1C[C@H](C)[C@H](CN(C)Cc2ccc(C(F)(F)F)cc2)OCCCC[C@H](C)Oc2ccc(NC(=O)Nc3ccccc3)cc2C1=O	85	nt	nt	i	nt
COc1ccc(NC(=O)Nc2ccc3c(c2)CC(=O)N([C@@H](C)CO)C[C@@H](C)[C@H](CN(C)Cc2ccc(Oc4ccccc4)cc2)O3)cc1	70	nt	nt	i	nt
O=C(Cc1ccccc1)N1CC[C@H]2[C@H](CO)Nc3ccc(C4=CCCCC4)cc3[C@H]21	82	nt	nt	i	nt
Cc1noc(C)c1NC(=O)N(C)C[C@H]1Oc2ccc(NC(=O)Nc3cccc4ccccc34)cc2C(=O)N([C@@H](C)CO)C[C@H]1C	i	nt	nt	i	nt
Cc1noc(C)c1NC(=O)N[C@H]1CC[C@@H](CC(=O)NCCCN(C)C)O[C@@H]1CO	i	nt	nt	i	nt
CCCC#Cc1ccc([C@@H]2[C@@H](CO)N3C(=O)CN(S(=O)(=O)Cc4ccccc4)C[C@@H]23)cc1	nt	nt	nt	i	nt
COc1cccc(-c2ccc3c(c2)[C@@H]2[C@@H](CCN2C(=O)NC2CCCCC2)[C@@H](CO)N3C)c1	i	nt	nt	i	nt
COc1ccc(CN(C)C[C@H]2OCCCC[C@@H](C)Oc3ccc(NC(=O)CCCN(C)C)cc3C(=O)N([C@@H](C)CO)C[C@@H]2C)cc1	i	nt	nt	i	nt
COc1ccc(NC(=O)N(C)C[C@@H]2Oc3ccc(NC(=O)Nc4c(C)noc4C)cc3C(=O)N([C@H](C)CO)C[C@@H]2C)cc1	i	nt	nt	i	nt
CCCNC(=O)N1[C@H](CO)[C@@H](c2ccccc2-c2ccccc2)[C@@H]1C#N	i	nt	nt	i	nt
C[C@@H]1CN([C@H](C)CO)S(=O)(=O)c2ccc(C3=CCCC3)cc2O[C@H]1CN(C)C(=O)CN(C)C	nt	nt	nt	i	nt
Cc1ccc(-c2ccc3c(c2)O[C@@H](CN(C)C(=O)CN(C)C)[C@H](C)CN([C@@H](C)CO)S3(=O)=O)cc1	nt	nt	nt	i	nt
SMILES	PAX8 reporter	CF NFkB inh	KKLEB cytotox	EWS-Fli inh	HIF-2a block
CC(C)NC(=O)N(C)C[C@H]1Oc2ncc(C#CC3CC3)cc2C(=O)N([C@@H](C)CO)C[C@@H]1C	i	nt	nt	i	nt
CCOc1cccc(/C=N/NC(=S)Nc2ccccc2[N+](=O)[O-])c1O	i	i	i	i	48
C=CC(=O)Nc1cccc(Oc2ccnc(Nc3ccc(N4CCN(C)CC4)cc3)n2)c1	74.5	63.3	i	i	58.5
CCC(=O)N[C@H]1C=C[C@@H](CC(=O)NCc2cc(F)cc(F)c2)O[C@@H]1CO	i	nt	nt	i	nt
Cc1cc2ncn(-c3ncccc3[N+](=O)[O-])c2cc1C	i	i	i	58	i
COc1cccc(/C=N/Nc2ccc(C(=O)O)cc2)c1O	108	i	i	i	95
O=C(Nc1cc(S(=O)(=O)N2CCCCC2)ccc1O)c1ccccc1NS(=O)(=O)c1ccc(F)cc1	i	i	i	i	i
COC(=O)c1ccc(C(=O)NC2CCCc3c2cnn3-c2cc(F)cc(F)c2)nc1 (stereo unspecified)	i	i	i	53	i
CC12C=CC(=O)C=C1C(F)CC1C3CCC(O)(C(=O)CO)C3(C)CC(O)C12F (stereo unspecified)	i	69	i	i	i
CCCCCCOc1ccc(/C(C)=N/NC2=NCCN2)cc1[N+](=O)[O-]	i	i	i	59.2	i
Cc1ccc(N2CN(Cc3ccco3)CNC2=S)c(C)c1	61.3	i	i	i	i
CCS(=O)(=O)N1CCCCN2[C@H](CO)[C@@H](c3ccc(-c4ccccc4C)cc3)[C@@H]2C1	i	nt	nt	i	nt
COc1ccccc1/C=C1\SC(=S)N(CCC(=O)N2CCCCC2CCO)C1=O (stereo unspecified)	i	i	i	i	i
O=C1c2ccccc2C(=O)N1Nc1ccccc1	nt	i	i	nt	i
COc1cccc(C(=O)c2sc(NC(C)C)nc2N)c1	nt	78	i	nt	i
COc1cccc(-c2ccc3c(c2)[C@H]2[C@H](CCN2C(=O)NC2CCCCC2)[C@H](CO)N3C)c1	65.7	nt	nt	i	nt
CS(=O)(=O)c1nc(-c2ccccc2)cc(C(F)(F)F)n1	nt	95	-73	nt	94
CCNC(=O)C[C@H]1CC[C@H]2[C@@H](COC[C@H](O)CN2Cc2ccncc2)O1	i	nt	nt	i	nt
N#C/C(=C(/O)c1ccc([N+](=O)[O-])o1)c1nc2ccccc2[nH]1	i	94	i	i	i
